What all share (design): scale not given: direction of the effect not stated beside the values
Test [1] has as its target Protein translocase subunit SecA (Escherichia coli (strain K12)) (UniProt P10408). In words: Assay to Identify E. coli SecA ATPase Inhibitors. The following applies: 30 µM. Format: functional.
The target of test [2] is T1, Ubiquitin-activating enzyme e1, putative (Leishmania donovani (strain BPK282A1)) (UniProt E9BSI1).
T1 sequence (whole entry): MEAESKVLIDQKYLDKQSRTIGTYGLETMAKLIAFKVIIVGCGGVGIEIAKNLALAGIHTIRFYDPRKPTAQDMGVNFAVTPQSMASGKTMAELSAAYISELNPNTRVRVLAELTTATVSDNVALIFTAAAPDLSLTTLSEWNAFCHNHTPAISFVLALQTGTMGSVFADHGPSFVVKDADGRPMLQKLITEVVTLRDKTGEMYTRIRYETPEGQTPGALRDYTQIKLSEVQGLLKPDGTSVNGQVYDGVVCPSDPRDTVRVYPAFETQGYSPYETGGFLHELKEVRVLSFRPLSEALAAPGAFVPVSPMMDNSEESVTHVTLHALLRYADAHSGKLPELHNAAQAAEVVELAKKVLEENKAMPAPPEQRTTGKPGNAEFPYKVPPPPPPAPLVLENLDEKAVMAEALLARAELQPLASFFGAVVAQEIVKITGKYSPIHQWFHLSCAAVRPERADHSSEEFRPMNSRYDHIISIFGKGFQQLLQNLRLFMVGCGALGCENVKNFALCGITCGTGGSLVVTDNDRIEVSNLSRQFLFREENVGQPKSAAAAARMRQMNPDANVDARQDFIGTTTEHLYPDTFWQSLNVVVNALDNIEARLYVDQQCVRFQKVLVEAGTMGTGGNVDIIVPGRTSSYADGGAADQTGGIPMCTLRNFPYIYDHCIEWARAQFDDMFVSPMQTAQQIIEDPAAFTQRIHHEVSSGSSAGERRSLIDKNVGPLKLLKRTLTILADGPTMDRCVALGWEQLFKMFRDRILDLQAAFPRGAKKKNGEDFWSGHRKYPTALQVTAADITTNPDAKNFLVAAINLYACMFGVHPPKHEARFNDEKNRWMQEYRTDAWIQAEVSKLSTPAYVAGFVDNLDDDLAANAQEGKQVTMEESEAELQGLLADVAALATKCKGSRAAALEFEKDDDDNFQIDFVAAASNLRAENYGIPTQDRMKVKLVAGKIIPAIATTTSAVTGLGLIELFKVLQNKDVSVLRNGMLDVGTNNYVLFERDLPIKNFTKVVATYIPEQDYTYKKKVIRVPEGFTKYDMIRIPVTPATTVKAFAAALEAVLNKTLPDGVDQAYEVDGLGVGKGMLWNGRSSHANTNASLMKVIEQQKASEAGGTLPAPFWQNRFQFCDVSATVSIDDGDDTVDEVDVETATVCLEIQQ
In words: Leishmania donovani Ubiquitin Activating Enzyme (LdE1). Format: functional. Conditions: 30 µM.

In test [3] the target is AMP-activated protein kinase, AMPK (Homo sapiens) (UniProt P54646+O43741+P54619+Q9UGJ0+Q9Y478+Q13131+Q9UGI9). In words: AMP-dependent Kinase enzyme assay. An in vitro enzyme assay that detects ADP turnover that is directly proportional to AMPK activity. This uses naive AMPK that is activated during the assay with MK-8722. Format: functional. The following applies: 30 µM.

Test [4] deals with Sialic acid-binding Ig-like lectin 9 (Homo sapiens) (UniProt Q9Y336). Briefly: Hs-Siglec9 ALPHAscreen SOP 20170721. The following applies: 10 µM. A general note: Bead proximity is the source of the signal in Alpha formats.
In test [5] the test system is Trypanosoma cruzi. Briefly: Trypanosoma cruzi phosphomannomutase and mannose-1-phosphate guanylyltransferase assay. The test is classed as functional. Conditions: 10 µM.
Test [6] has as its target T2, Arginase-2, mitochondrial (Homo sapiens) (UniProt P78540).
T2 sequence (whole entry): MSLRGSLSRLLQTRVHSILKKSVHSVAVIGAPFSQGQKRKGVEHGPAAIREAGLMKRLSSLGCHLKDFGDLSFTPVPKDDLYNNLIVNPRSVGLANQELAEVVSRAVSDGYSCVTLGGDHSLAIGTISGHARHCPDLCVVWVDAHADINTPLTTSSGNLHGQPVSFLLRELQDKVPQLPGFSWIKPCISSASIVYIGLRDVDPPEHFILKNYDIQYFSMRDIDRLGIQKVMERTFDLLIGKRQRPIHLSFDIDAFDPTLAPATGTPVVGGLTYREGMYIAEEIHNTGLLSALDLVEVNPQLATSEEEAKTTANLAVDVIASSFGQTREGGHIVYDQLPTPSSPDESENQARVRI
In words: in vitro enzyme assay to detect the production of urea directly proportional to the activity of Arginase II. Also: in the data most compounds retested in dose-response had high values. Format: functional. The following applies: 33.3 µM.

In test [7] the target is T3, Proteasome subunit beta (Trypanosoma cruzi) (UniProt O96673).
T3 sequence (whole entry): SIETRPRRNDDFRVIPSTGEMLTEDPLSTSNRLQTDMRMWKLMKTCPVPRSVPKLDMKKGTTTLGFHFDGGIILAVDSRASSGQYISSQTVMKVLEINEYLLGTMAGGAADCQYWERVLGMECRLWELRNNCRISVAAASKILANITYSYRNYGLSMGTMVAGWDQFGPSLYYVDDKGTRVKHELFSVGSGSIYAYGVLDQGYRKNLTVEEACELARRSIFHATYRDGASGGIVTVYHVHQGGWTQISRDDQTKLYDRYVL
Briefly: Trypanosoma cruzi proteasome chymotrypsin-like activity (TcProtChymo) assay. Also: in the data most compounds retested in dose-response had high values. Format: functional. The following applies: 9.37 µM.

The species entered for test [8] is Homo sapiens. In words: To identify inhibition of the IFN signalling (Jak-Stat) pathway via expression of an eGFP reporter gene under the control of an IFN-stimulated response element (ISRE) containing MxA promoter. Format: functional. The following applies: 30 µM.
In test [9] the target is T4, Tyrosyl-tRNA synthetase, putative (Trypanosoma cruzi (strain CL Brener)) (UniProt Q4DSP6).
T4 sequence (whole entry): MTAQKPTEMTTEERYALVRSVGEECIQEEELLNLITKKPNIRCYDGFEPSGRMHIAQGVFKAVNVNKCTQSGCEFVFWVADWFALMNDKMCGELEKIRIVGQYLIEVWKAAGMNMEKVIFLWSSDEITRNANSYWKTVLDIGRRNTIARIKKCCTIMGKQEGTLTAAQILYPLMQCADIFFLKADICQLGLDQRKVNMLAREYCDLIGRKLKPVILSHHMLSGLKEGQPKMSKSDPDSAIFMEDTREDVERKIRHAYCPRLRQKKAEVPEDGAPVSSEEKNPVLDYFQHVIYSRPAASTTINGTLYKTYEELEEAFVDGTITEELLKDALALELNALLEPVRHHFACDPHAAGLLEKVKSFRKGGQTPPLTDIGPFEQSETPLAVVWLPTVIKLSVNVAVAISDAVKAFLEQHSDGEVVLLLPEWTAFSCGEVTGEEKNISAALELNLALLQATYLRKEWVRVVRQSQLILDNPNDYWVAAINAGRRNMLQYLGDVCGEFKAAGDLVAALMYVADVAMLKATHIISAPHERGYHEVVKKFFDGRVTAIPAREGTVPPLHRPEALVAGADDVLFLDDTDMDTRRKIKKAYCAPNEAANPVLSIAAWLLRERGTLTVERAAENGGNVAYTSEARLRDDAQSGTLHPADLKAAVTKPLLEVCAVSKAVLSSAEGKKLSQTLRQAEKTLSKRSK
Briefly: Trypanosoma cruzi tyrosyl tRNA synthetase (TcYRS) _High Tyrosine SOP. Also: in the data most compounds retested in dose-response had high values. The test is classed as functional. Conditions: 30 µM.

The target of test [10] is T4, Tyrosyl-tRNA synthetase, putative (Trypanosoma cruzi (strain CL Brener)). In words: Trypanosoma cruzi tyrosyl tRNA synthetase (TcYRS) SOP. Conditions: 30 µM. Format: functional.
Test [11] addresses Chromo domain-containing protein 1 (Saccharomyces cerevisiae (strain ATCC 204508 / S288c) (Baker's yeast)) (UniProt P32657). In words: ScCHD-1 Enzyme Inhibition Assay. Also: in the data most compounds retested in dose-response had high values. Format: functional. The following applies: 30 µM.

For some of these results: Entries with a potency or affinity are not part of this list.

This passage reports Percent Effect results from ChEMBL document CHEMBL3988442, “University of Dundee, Small-Polar-MMV Screening Library” (2021).

Sequence of Chromo domain-containing protein 1 (Saccharomyces cerevisiae (strain ATCC 204508 / S288c) (Baker's yeast)) (P32657 whole entry, the tested form may be a part): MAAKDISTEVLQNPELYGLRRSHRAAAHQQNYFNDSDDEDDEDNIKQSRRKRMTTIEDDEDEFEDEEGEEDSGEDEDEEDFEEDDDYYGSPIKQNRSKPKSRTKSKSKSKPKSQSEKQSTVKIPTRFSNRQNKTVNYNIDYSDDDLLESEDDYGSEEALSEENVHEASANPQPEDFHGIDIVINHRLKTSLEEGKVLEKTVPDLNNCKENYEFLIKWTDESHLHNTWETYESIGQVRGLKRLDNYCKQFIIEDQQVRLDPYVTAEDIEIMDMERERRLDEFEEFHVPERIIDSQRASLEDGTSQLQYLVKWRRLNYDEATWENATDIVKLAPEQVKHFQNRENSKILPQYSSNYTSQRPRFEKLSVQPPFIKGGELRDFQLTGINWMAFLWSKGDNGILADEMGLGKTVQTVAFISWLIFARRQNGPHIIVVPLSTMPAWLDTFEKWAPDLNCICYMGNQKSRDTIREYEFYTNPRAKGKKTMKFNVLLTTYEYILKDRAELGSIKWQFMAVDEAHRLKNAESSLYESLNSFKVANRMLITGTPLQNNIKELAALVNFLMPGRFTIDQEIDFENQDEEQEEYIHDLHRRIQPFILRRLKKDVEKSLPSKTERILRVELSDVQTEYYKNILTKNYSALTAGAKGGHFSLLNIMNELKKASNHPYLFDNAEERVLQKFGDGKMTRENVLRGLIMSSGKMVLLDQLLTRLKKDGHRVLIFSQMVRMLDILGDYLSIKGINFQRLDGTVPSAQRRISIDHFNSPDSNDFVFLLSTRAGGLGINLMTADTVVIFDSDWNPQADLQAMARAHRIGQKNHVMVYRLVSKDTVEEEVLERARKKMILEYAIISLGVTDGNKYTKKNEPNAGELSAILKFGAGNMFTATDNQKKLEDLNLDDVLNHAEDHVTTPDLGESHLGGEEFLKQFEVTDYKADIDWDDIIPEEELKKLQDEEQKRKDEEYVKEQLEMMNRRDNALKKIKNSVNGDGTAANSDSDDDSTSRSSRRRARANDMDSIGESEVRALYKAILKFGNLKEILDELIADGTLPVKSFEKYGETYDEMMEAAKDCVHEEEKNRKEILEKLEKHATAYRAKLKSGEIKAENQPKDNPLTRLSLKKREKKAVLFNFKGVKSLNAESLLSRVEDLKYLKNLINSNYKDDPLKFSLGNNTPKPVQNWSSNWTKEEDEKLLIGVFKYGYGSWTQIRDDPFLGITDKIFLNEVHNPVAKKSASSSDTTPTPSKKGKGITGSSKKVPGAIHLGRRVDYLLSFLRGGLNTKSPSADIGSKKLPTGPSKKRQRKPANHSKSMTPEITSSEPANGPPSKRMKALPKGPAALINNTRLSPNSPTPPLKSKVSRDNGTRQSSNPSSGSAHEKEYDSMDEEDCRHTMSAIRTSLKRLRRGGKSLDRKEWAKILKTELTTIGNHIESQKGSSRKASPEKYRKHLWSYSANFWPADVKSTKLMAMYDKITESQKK
Sequence of Protein translocase subunit SecA (Escherichia coli (strain K12)) (P10408 whole entry): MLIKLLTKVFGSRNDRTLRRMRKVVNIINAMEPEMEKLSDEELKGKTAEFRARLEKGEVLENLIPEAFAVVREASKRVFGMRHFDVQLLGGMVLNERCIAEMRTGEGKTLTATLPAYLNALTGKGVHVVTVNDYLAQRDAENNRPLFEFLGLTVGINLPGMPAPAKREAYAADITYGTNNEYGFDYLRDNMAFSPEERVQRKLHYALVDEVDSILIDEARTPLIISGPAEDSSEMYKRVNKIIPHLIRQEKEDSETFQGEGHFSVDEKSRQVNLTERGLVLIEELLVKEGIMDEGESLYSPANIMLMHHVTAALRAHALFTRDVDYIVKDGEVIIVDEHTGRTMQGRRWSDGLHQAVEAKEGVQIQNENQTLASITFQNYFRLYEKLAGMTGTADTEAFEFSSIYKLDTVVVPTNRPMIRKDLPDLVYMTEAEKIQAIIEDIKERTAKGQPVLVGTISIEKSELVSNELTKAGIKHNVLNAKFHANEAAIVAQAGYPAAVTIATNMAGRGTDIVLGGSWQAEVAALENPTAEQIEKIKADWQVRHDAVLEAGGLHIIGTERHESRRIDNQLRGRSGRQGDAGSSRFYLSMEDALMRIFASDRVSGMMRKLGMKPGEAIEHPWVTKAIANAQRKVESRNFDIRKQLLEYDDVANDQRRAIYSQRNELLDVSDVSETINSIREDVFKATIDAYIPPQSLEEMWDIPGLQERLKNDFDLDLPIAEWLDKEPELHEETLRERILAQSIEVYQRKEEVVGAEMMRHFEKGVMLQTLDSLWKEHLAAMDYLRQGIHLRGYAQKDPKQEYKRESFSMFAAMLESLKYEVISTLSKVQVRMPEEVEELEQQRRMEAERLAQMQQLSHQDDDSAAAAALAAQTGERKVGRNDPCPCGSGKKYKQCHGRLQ
Sequence of Sialic acid-binding Ig-like lectin 9 (Homo sapiens) (Q9Y336 whole entry): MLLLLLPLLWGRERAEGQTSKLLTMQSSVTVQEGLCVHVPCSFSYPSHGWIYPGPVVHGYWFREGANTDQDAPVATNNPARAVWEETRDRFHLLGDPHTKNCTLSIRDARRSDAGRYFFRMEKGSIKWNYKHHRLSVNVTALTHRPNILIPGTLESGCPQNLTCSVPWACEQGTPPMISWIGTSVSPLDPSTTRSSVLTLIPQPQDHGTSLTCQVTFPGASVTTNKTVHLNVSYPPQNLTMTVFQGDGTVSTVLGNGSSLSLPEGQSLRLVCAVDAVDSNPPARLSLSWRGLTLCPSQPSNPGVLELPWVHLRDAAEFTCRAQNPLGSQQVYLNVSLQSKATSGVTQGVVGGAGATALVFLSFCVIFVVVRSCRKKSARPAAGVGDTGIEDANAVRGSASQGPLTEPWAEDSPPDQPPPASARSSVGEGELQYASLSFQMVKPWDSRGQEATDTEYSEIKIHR

Take `Cc1cc(O)nc(C2CCCN(Cc3ccncc3)C2)n1` (stereo unspecified): the Percent Effect in [1] was -0.276%; in [2], 14.9%; in test [3], 4.7%; in test [4], -7.91%; in [5] it was 3.75%; in test [6] it was -0.696%. Further, the Percent Effect in test [7] is 10.4%; in [8], -0.951%; in test [9], 1.07%; in test [10] it was 11.7%; in test [11], -12.3%.

For the compound `CCC(=O)Nc1ccc(C(C)NC(=O)COCCOC)cc1` (stereo unspecified), the Percent Effect in [1] was 0.243%; in test [2], 15.8%; in test [3], -1.87%; in test [4], -5.07%; in test [5], 1.46%; in test [6] it was -3.55%. Moreover, the Percent Effect in [7] is 15.1%; in test [8] it was 23.5%; in [9] it was 4.25%; in [10], 15.6%; in test [11], -5.61%.

In the case of `O=C(c1cn(-c2cc(N3CCOCC3)ncn2)cn1)N1CCSCC1`, the Percent Effect is -3.27% in [1]; 8.22% in test [2]; -3.63% in test [3]; 4.82% in test [4]; 1.18% in test [5]; 4.09% in [6]. The Percent Effect is 25% in [7]; 8.07% in test [8]; 9.68% in test [9]; 15% in test [10]; -5.28% in test [11].

Turning to `CS(=O)(=O)NC1CCCN(C(=O)NCc2cccnc2)C1` (stereo unspecified), the Percent Effect in [1] was -2.71%; in [2], 15.6%; in test [3] it was 3.96%; in test [4], 1.09%; in test [5] it was 2.25%; in test [6] it was 1.9%. Also, the Percent Effect in [7] is 14.2%; in [8], -2.36%; in test [9] it was 7.62%; in test [10], 18.8%; in test [11], -11.9%.

As to `O=C(Nc1cccnc1)[C@H]1C[C@@H]2CCN(c3nncs3)C[C@H]2O1`, the Percent Effect in test [1] is -0.711%; in test [2], 5.41%; in test [3] it was -5.74%; in [4], -1.47%; in [5] it was 2.54%; in test [6], -2.08%. For the same compound, the Percent Effect in test [7] is 10.4%; in test [8], 4.24%; in [9] it was 10.9%; in test [10] it was 13.4%; in test [11], -4.77%.

For `CC(C)(C)c1cc(CN2CC[C@@H](NC(=O)c3cccnc3)[C@H](O)C2)n[nH]1`, the Percent Effect in test [1] was -3.5%; in test [2], 1.39%; in test [3] it was -10.7%; in [4], 10.3%; in test [5], 4.37%; in test [6], 17.7%. Further, the Percent Effect is 6.49% in test [7]; 15.6% in [8]; 3.16% in [9]; 12.8% in [10]; -6.81% in test [11].

For `O=C(Cn1ccc2c(Cl)cccc21)N[C@@H](C(=O)O)c1ccccc1`, the Percent Effect in test [1] was -1.64%; in test [2], 4%; in [3], 6.31%; in test [4], 0.703%; in test [5], -4.71%; in test [6] it was -7.57%. The Percent Effect in test [7] is 19.8%; in [8] it was -11.3%; in test [9] it was -7.41%; in test [10] it was -2.56%; in test [11] it was -4.5%.

As for `COCc1noc(-c2ccc(N(C)Cc3cc(C)no3)nc2)n1`, the Percent Effect was -1.27% in test [1]; 0% in test [2]; -1.25% in test [3]; 9.06% in test [4]; 5.79% in test [5]; 10.9% in test [6]. In addition, the Percent Effect in test [7] is 6.9%; in [8] it was 17.1%; in test [9], 5.82%; in test [10], 7.32%; in test [11], -6.04%.

`CN1CCN(Cc2cscn2)CC(C(=O)N(C)C)C1` (stereo unspecified): the Percent Effect in test [1] is -6.29%; in [2] it was 18.7%; in test [3], -6.4%; in [4], -0.543%; in test [5], 5.91%; in test [6], -3.03%. Moreover, the Percent Effect was 3.44% in [7]; 5.65% in test [8]; 8.51% in [9]; 14.1% in test [10]; -4.45% in test [11].

As for `CC(C)(C)OC(=O)N1CCCc2ccc(NCc3ncc[nH]3)cc21`, the Percent Effect was -8.07% in test [1]; 2.6% in [2]; 1.02% in test [3]; 4.72% in [4]; -4.03% in [5]; -11% in [6]. Further, the Percent Effect is 4.66% in test [7]; 7.74% in test [8]; 1.07% in test [9]; -3.7% in test [10]; -0.00165% in test [11].

`CCc1nc(CN2CCCN(C(=O)C(C)n3ccnc3)CC2)cs1` (stereo unspecified): the Percent Effect in [1] was -2.92%; in test [2], 5.2%; in [3], 3.99%; in [4], 3.63%; in test [5] it was 3.75%; in [6] it was -5.69%. Besides, the Percent Effect in [7] was 21.1%; in [8] it was -7.97%; in test [9] it was 5.83%; in [10], 9.76%; in test [11], -4.4%.
